# Tgondii IFNg: T. gondii growth inhibition with IFN-gamma, primary screen, cell-based | AID 1259416, 2018 | Toxoplasma gondii growth in IFN-gamma-treated host cells; hits give low values | activity change, negative = inhibition, % (concentration not given with the values) | actives 3.8% (n = 69,000); in the data active means activity change below about -70%, passing the limit was not always enough;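 further: host cells are HeLa cells infected with Toxoplasma gondii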
# Numbers without * were called inactive; ! = not confirmed by another sample. The entries come from a sample that favours hits as a whole.
SMILES,Tgondii IFNg
Nc1nc(NCC2CCC(CNS(=O)(=O)c3cccc4ccccc34)CC2)nc2ccccc12 (stereo not given),-76.7*!
CC(=O)OCC(=O)[C@H]1CC[C@H]2[C@@H]3CCC4=CC(=O)CC[C@]4(C)[C@H]3CC[C@]12C,-81.9*!
Cc1cc(-c2nnc(CCC(=O)NCC3(c4ccccc4)CCOCC3)o2)c(C)o1,20.4
CN1C(=O)CCC12CCC(NS(=O)(=O)c1cn(C)cn1)CC2 (stereo not given),13.3
Cn1c(C(=O)NCC2CCCO2)cc2c1c1ccccc1n2C (stereo not given),24.0
Cc1nc2ccccc2n1CC(O)Cn1c2ccccc2c2ccccc21 (stereo not given),-0.9
Cc1onc(-c2ccccc2)c1NC(=O)NCc1csc(-c2cccs2)n1,7.4
CCCc1nc(C(=O)N2CCC(O)(c3ccccc3C)C2)cs1 (stereo not given),5.8
Cc1cnc(CN(C)C(=O)CN(c2cccc(F)c2)S(C)(=O)=O)[nH]1,-0.1
O=C1CC2(CCN(C(=O)c3cnccn3)CC2)c2ccccc2N1,-33.1
COc1ccc(OC)c(CNC(=O)c2nc(Nc3ccccc3)c3ccccc3n2)c1,-47.4
Cc1c(CN2CCC3(CC2)C(=O)N(Cc2ccccn2)C(=O)N3Cc2ccccc2)cnn1C,18.5
CCNC(=O)CCC/C=C/C[C@@H]1[C@H](C=C[C@H](O)CCc2ccccc2)[C@@H](O)C[C@@H]1O,11.1
CCN(C(=O)c1cc2cccnc2n(Cc2ccccc2)c1=O)C1CCCCC1,68.1
C[N+](C)(CCOc1ccccc1)Cc1ccccc1,85.2
O=C(O)CN1CCC2(CC(=O)N(c3ccccc3)C2)C1 (stereo not given),-3.2
O=C(Nc1cc(-c2ccccn2)no1)c1cccc2[nH]ccc12,273.0
Cc1ccc(S(=O)(=O)Nc2ccc3c(c2)CCC(=O)N3CC(C)C)c(C)c1,-85.9*
N#Cc1cccc(NC(=O)Cn2c(=O)cc(C(=O)N3CCc4ccccc4C3)c3ccccc32)c1,11.2
CCn1c(C2CCN(C(=O)CC3=CCNCC3)CC2)n[nH]c1=O,2.4
CCCn1ccnc1CN1CCCC(c2nn(C)c(=O)n2CC)C1 (stereo not given),3.6
COc1cccnc1C(=O)N1CCOC(c2ccc(Cl)c(Cl)c2)C1 (stereo not given),-6.2
NC(=O)N1CCN(C(=O)c2ccc(CSc3ccccn3)cc2)CC1,4.9
Cc1nonc1CN(C)C(=O)c1sc(Cc2ccccc2)nc1C,1.5
CCOC(=O)c1c(NC(=O)CSc2nc(C)cc(C)n2)sc2c1CCC2,-44.3
SMILES,Tgondii IFNg
O=C(c1cnc2ccccc2c1)N1CCC2(CC(=O)N(c3cccc(F)c3)C2)C1 (stereo not given),-74.3*
CCN(C)c1cc(N2CCN(Cc3cc4ccccc4n3C)CC2)ncn1,-67.9
Cc1oc(-c2cccc(Cl)c2)nc1Cn1nnc(C(=O)Nc2cccc(Cl)c2)c1C,-86.1*
COc1ccc(-c2nc(NC3CCCC3)c3ccccc3n2)cc1,-56.2
C=CCO[C@H]1CCN(CC(=O)N(C)C)[C@H]1Cc1cnn(C)c1,-5.0
Cc1ccc(-c2nnc(C3CCCN(C(=O)CCn4cnc5ccccc54)C3)o2)cn1 (stereo not given),13.6
Cc1ccc(S(=O)(=O)N(C)c2cncc(C(=O)N3CCN(c4cccc(C)c4)C(C)C3)c2)cc1 (stereo not given),-45.4
Cc1cccc(C(=O)N2CCc3c([nH]c4ccccc34)C2c2ccc(Cl)cc2)c1 (stereo not given),-104.2*
O=C(c1ccncc1)N1CCCC2(C1)Nc1ccccc1NC2=NC1CCCC1 (stereo not given),22.1
CN(Cc1ccccc1C(=O)O)C1Cc2ccccc2C1,-7.1
Cc1oc(-c2ccc(NC(=O)Cc3ccsc3)cc2)nc1Cn1cccn1,-61.8
COCC(=O)N1CCC2(CC1)CC(c1cccnc1)C(=O)N2 (stereo not given),8.2
O=C(Cn1ncc2c(N3CCCC3)ncnc21)Nc1ccc(Oc2ccccc2)cc1,-59.6
C=CCn1c(SCC(=O)NCCc2ccccc2)nc2sc(C)cc2c1=O,45.5
COc1cccc(CC(C2CCN(C(=O)C3=CCCC3)CC2)N(C)C(=O)c2ccco2)c1 (stereo not given),11.7
CCN1c2cc(C)ccc2-n2cccc2C12CCN(C(=O)Nc1ccc(OC)cc1OC)CC2,-72.5*
O=S(=O)(c1ccccc1)N1CC2CN(Cc3ccc(Cl)cc3)C2C1 (stereo not given),-105.6*
CCc1nc(N)sc1C(=O)N1CCCN(c2ccncc2C)CC1,-4.4
CCCC(=O)N1CCN(CCC)C(=O)C1Cc1cccc(-c2ccncc2)c1 (stereo not given),-10.5
S=C(NCCCn1ccnc1)Nc1cc(Cl)ccc1Cl,30.1
O=C(NCc1noc(Cc2cccs2)n1)c1cnc2ccccn12,15.6
CCN1CCOCC12CCN(c1ccc(C#N)cc1)CC2,13.2
CCOC(=O)c1sc2ncn(Cc3nc4ccccc4c(=O)[nH]3)c(=O)c2c1C,-17.6
Fc1cccc(CN2CCN(Cc3cccc(Cn4cccn4)c3)CC2)c1,-16.7
NC(=O)C1(Cc2ccc(-c3cccs3)cc2)CN(C(=O)Cc2ccccc2)CCO1 (stereo not given),-37.9
SMILES,Tgondii IFNg
COc1ccccc1N1CC(c2cc(=O)[nH]c(NCc3ccc(F)cc3)n2)CC1=O (stereo not given),-2.8
C[C@]12CC[C@@H]3c4ccc(O)cc4CC[C@H]3[C@@H]1CCC2=O,-76.5*!
Cc1nc(CN2CCN(CC(=O)Nc3ccc(-n4ccnc4)cc3)CC2)cs1,1.1
CC1(C(=O)NCc2ccc(F)cc2F)CCN(C(=O)c2ccc(C(C)(C)C)cc2)CC1,-90.8*
COCCNC(=O)[C@]12CCO[C@@H]1CCN(c1ccc(C)nn1)C2,-0.2
COc1cc(-c2cccc(-n3cccn3)c2)ccc1NC(C)=O,77.3
COc1ccccc1C(=O)NCCc1csc(-c2ccc(F)cc2)n1,-93.1*
CC(C)c1cc(C(=O)NCc2cc(-c3ccco3)on2)n(C)n1,3.0
CN(C)CC1(O)CCCN(C(=O)c2cnc3ccccn3c2=O)CC1 (stereo not given),1.8
Cc1ccc(C)c(-c2nc(CSc3nc4c(=O)[nH]cnc4n3-c3ccccc3)c(C)o2)c1,-79.9*
Cc1nc(C)n(CC(C)C(=O)Nc2ccc(OCCN3CCC(C)CC3)cc2)n1 (stereo not given),10.6
O=C(Cn1ncc2c(N3CCCCC3)ncnc21)NCc1ccco1,21.0
C=CCOCC1c2nnn(CC3CC3)c2CCN1Cc1cnn(C)c1 (stereo not given),118.7
CCc1cnc(N2CCc3ncnc(N4CCN(C)CC4)c3CC2)nc1,-3.0
CCOC(=O)c1c(NC(=O)C2CC(=O)OC23CCCCC3)sc2c1CC(C)(C)OC2 (stereo not given),-96.0*
COc1cc(/C=C/C2=NNC(=O)CC2)cc(OC)c1OC,-97.4*
O=S(=O)(Oc1ccc(Cl)cc1)c1csc(C(F)(F)F)c1-c1ccccc1,-26.0
Cc1ccc(-c2nc(C)c(CCNC(=O)C(=O)Nc3ccc(Cl)cc3)s2)cc1,83.4
CCCNC(=O)c1ccc(-c2nc(CN3CCN(c4ccccc4)CC3)c(C)o2)cc1,60.1
CC(C)CC(NC(=O)OCC1c2ccccc2-c2ccccc21)C(=O)O (stereo not given),-0.1
O=C1/C(=N/Nc2nc(N3CCOCC3)nc(N3CCOCC3)n2)c2cccc3cccc1c23,3.3
CN(C)C(C(=O)O)c1ccc(Cl)cc1 (stereo not given),11.9
COCCn1cc2c(n1)C(CNC(=O)c1ccc(C)o1)OCC2 (stereo not given),98.2
CC(C)CCN1C2(CCN(C(=O)NC3CCCC3)C2)c2ccccc2S1(=O)=O (stereo not given),-87.0*
COc1ccc(-c2nc3c(s2)CN(C(=O)Nc2cc(C)ccc2OC)CC3)cc1,-41.3
